Inhibition data for eleven molecules are collected here from ChEMBL document CHEMBL1157539, “Thousands of chemical starting points for antimalarial lead identification” (Nature, 2010).

Common to all, as to assay type: functional
Assay [1] concerns Plasmodium falciparum. Kind of assay: GSK_TCMDC: Inhibition of Plasmodium falciparum 3D7 in whole red blood cells, using parasite LDH activity as an index of growth. Test compounds present at 2uM.
In assay [2] the test system is Plasmodium falciparum. In words: GSK_TCMDC: Inhibition of Plasmodium falciparum Dd2 in whole red blood cells, using parasite LDH activity as an index of growth. Test compounds present at 2uM.
A further assay concerns HepG2. Kind of assay: GSK_TCMDC: Percent inhibition of human HepG2 cell line. Test compounds present at 10uM.

SMILES strings stand for the structures.

Usually Inhibition stands for the percentage by which the read-out fell short of the control. Low values mean little suppression, high ones strong suppression. As for `CN(C)c1ccc(CN2CCC(NC(=O)c3ccc(-c4cccc(C(F)(F)F)c4)s3)CC2)cc1.O=C(O)C(F)(F)F`, the Inhibition in the assay on Plasmodium falciparum [1] turned out to be 97%; in the assay with Plasmodium falciparum [2], 40%; in the assay with HepG2, 90%.

For `Cl.ON=C1CCc2cc(-c3[nH]c(-c4cccc(OCCNCc5ccc(F)cc5)c4)nc3-c3ccncc3)ccc21`, the Inhibition in the assay with Plasmodium falciparum [1] is 89%; in the assay with Plasmodium falciparum [2], 69%; with HepG2, 76%.

Turning to `O=S(=O)(c1c(Cl)cc(Cl)cc1Cl)N1CCCCC(c2ccc(C(F)(F)F)cc2)=N1`, the figures for the Inhibition in the assay with Plasmodium falciparum [1], with Plasmodium falciparum [2] and in the assay on HepG2 were 98%, 99% and 6%, respectively.

For `Cl.NOCCCOc1ccc(Cl)cc1`, the Inhibition in the assay on Plasmodium falciparum [1] was 98%; in the assay with Plasmodium falciparum [2], 0%; with HepG2, 12%.

Consider `CCOc1cc(-c2nnc3[nH]c(=O)n(C)c(=O)c3n2)ccc1OC(C)C`, for which the Inhibition in the assay on Plasmodium falciparum [1] is on record as 97%; in the assay with Plasmodium falciparum [2], 86%; in the assay on HepG2 it was 15%.

Regarding `CCCCn1c(-c2ccco2)nc2c(c(=O)c3ccccc3n2C)c1=O`, the Inhibition is reported as 87% in the assay with Plasmodium falciparum [1], 64% in the assay with Plasmodium falciparum [2] and 11% in the assay on HepG2.

For the molecule `CN1CCN(c2ccnc3ccc(NC(=O)N(C)c4ccc(Cl)c(Cl)c4)cc23)CC1`, the Inhibition stood at 100% in the assay with Plasmodium falciparum [1], 85% in the assay with Plasmodium falciparum [2] and 5% in the assay with HepG2.

For the molecule `COc1ccc2c(NN=Cc3cccc(F)c3)ccnc2c1`, the Inhibition in the assay with Plasmodium falciparum [1] worked out at 100%; in the assay with Plasmodium falciparum [2], 95%; in the assay with HepG2, 49%.

Regarding `O=[N+]([O-])c1cccc(NC(=S)N2CCCN(Cc3ccc(C(F)(F)F)cc3)CC2)c1`, the Inhibition with Plasmodium falciparum [1] is listed as 90%; in the assay with Plasmodium falciparum [2] it was 49%; with HepG2, 11%.

For `Cc1cccc2nc(-c3cccc(-c4ccc(NC(=O)Cc5ccccn5)cc4)c3)[nH]c12`, the Inhibition turned out to be 94% in the assay on Plasmodium falciparum [1], 57% in the assay on Plasmodium falciparum [2] and 25% in the assay with HepG2.

Take `O=C(COC(=O)c1cccc(S(=O)(=O)N2CCc3ccccc32)c1)NNC(=O)c1cccs1`: the results for the Inhibition with Plasmodium falciparum [1], in the assay with Plasmodium falciparum [2] and with HepG2 were 96%, 4% and 4%, respectively.
